Source: PubChem
Chlamy TAG = algal TAG accumulation induction | Chlamydomonas reinhardtii TAG, Nile Red fluorescence, 72 h | calls only at 10 µM (by protocol) | 44,000 compounds, 0.84% hits; call rule not given here;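 further: hits raise Nile Red signal meaning more stored TAG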
Calls only; - = inactive; + = active, no number. Many of the other results were omitted from the sample, so hits are more common in it than they were.

SMILES	Chlamy TAG
CCN(Cc1ccccc1)C(=O)C1CCN(CC2CC=CCC2)CC1 (centres undefined)	-
COc1cccc(CN2CCN(Cc3ccc(F)cc3)CC2)c1OC	+
OCCN1CCN(C2CCN(CC3CC4C=CC3C4)CC2)CC1 (centres undefined)	-
N#Cc1c(N)nc2c(c1-c1ccco1)CCCCCC2	-
Cc1cc(NCc2ccccc2)nc(-c2ccccc2O)n1	-
C=CCn1c(SCC(=O)NCCc2ccccc2)nnc1-c1ccc(Cl)cc1Cl	+
O=c1[nH]c(/C=C/c2cccc([N+](=O)[O-])c2)nc2ccccc12	-
CCOc1ccc2nc(NS(=O)(=O)c3ccc(F)cc3)sc2c1	-
O=[N+]([O-])c1cccc(CN2CCN(CCCc3ccccc3)CC2)c1	-
COc1cc(-c2ccc(NC(=O)c3ccco3)c(OC)c2)ccc1NC(=O)c1ccco1	+
O=C1C(=O)N(Cc2ccc(F)cc2)c2ccc(Br)cc21	-
CC1CCc2c(sc(NC(=O)c3cnccn3)c2C#N)C1 (centres undefined)	-
O=C(O)C1CC(C(=O)O)C(C(=O)O)CC1C(=O)O (centres undefined)	-
CN(CC(O)COCc1ccc2c(c1)OCO2)C1CCCCC1 (centres undefined)	-
Cc1ccc(CN2CCC(C(=O)NCc3ccccc3Cl)CC2)cc1	+
COc1ccc(OCC(=O)Nc2cc(OC)c(OC)cc2C(=O)O)cc1	-
CN(Cc1ccc([N+](=O)[O-])cc1)C1CCCCC1	+
c1ccc(CN2CCSCC2)nc1	-
COc1cc([N+](=O)[O-])ccc1NC(=O)c1ccccc1F	-
O=C(c1ccccc1Br)N1CCCCCC1	-
Cc1cc(Cl)ccc1OCc1nc(-c2cccnc2)no1	-
COc1ccc(Cc2cnc(NC(=O)Cc3ccccc3)s2)cc1	-
COc1ccc(C(=O)Nc2ccc(S(=O)(=O)Nc3ncccn3)cc2)cc1[N+](=O)[O-]	-
O=c1[nH]c(SCCc2ccccc2)nc2ccccc12	-
O=C(O)CCS(=O)(=O)c1ccc(Br)cc1	-
SMILES	Chlamy TAG
Cc1ccc(OCC(O)CN(C)C)cc1 (centres undefined)	-
COc1ccccc1N1CCN(c2nc(-c3ccccc3O)nc3ccccc23)CC1	-
CN(C)c1ccc(NC(=O)Nc2ccc3nc(-c4ccccn4)c(-c4ccccn4)nc3c2)cc1	+
Cc1cc(Br)ccc1OCCOCCN1CCOCC1	+
CC1CCCN(C2CCN(Cc3ccccc3)CC2)C1 (centres undefined)	-
O=C(NC1CCCCC1)c1ccc([N+](=O)[O-])o1	-
O=C(NC1CCN(Cc2ccccc2)CC1)c1ccccc1Br	-
Cc1ccc(-c2nc3ccccc3s2)cc1NC(=O)c1ccc([N+](=O)[O-])cc1Cl	-
O=C(O)C1(S(=O)(=O)c2ccccc2)CC1	-
COc1ccc(OC)c(NC(=O)c2ccco2)c1	-
COc1ccccc1/C=C/CN1CCN(CCOCCO)CC1	-
Cc1cc(C)nc(NS(=O)(=O)c2ccc(F)cc2)n1	-
O=C(C1CCN(Cc2ccccn2)CC1)N1CCOCC1	-
COc1cccc(CN(C)C2CCN(C)CC2)c1	-
O=C(NC1CCCCC1NC(=O)C1CC1)C1CC1 (centres undefined)	-
C=CCc1cc(OC)ccc1OCCOCCn1ccnc1	+
Ic1ccc(OCCCN2CCOCC2)cc1	-
O=C(O)CS(=O)(=O)c1cccc(C(=O)O)c1	-
CCCCOC(=O)Nc1ccc([N+](=O)[O-])cc1C	-
C=CCNc1nc(N)n(-c2ccccc2)n1	-
Cc1cccc(OCC(=O)NC(C)c2ccccc2)c1 (centres undefined)	-
O=[N+]([O-])c1cccc(CNC2CCCCCC2)c1	+
CC1CCC(N2CCN(Cc3ccccc3)CC2)CC1 (centres undefined)	+
CC1(C)ON=C(c2ccccc2)C1=O	-
COc1ccc(Cl)cc1NC(=O)C(C)(C)Oc1ccc(Cl)cc1	-
SMILES	Chlamy TAG
C=C(C)CN(CC)C1CCN(Cc2ccccc2)CC1	-
CC(=O)N1CCN(c2ccc(NC(=O)c3cccs3)cc2)CC1	-
COc1ccc(C(=O)C=C(C)NCc2ccccc2)cc1	-
O=C(NC1CCCCCC1)c1cccc([N+](=O)[O-])c1	-
NC(=O)C1CCN(C2CC(=O)N(c3ccc(F)cc3)C2=O)CC1 (centres undefined)	-
COc1cc2c(cc1OC)CC(O)c1cc(OC)c(OC)cc1C2 (centres undefined)	-
O=C(O)c1cc(S(=O)(=O)N(CCO)CCO)ccc1Cl	-
O=[N+]([O-])c1ccccc1-c1ccc(CN2CCCCCC2)o1	-
CCOc1ccccc1OCCCN1CCCC(C)C1 (centres undefined)	-
O=C(c1ccc(-c2ccccc2)cc1)N1CCN(C2CCCC2)CC1	-
CC1CN(CC(O)COCc2ccc(Cl)cc2)CC(C)O1 (centres undefined)	-
CN1CCN(CCCOc2ccc(Br)cc2)CC1	+
CN1CCC(N(C)Cc2ccsc2)CC1	-
CCOc1ccc(C(=O)CCNC(Cc2ccccc2)C(=O)O)cc1 (centres undefined)	-
NC(=O)c1ccccc1NC(=O)c1ccncc1	-
CN(CCc1ccccc1)C1CCN(Cc2ccccc2)CC1	+
CCc1ccc(CN2CCC(C(=O)N(CC)Cc3ccccc3)CC2)cc1	+
C=CCn1c(SCC(=O)O)nnc1-c1ccc(Cl)cc1	-
COc1ccc(NC(=O)c2ccc(CN(c3ccccc3)S(C)(=O)=O)cc2)cc1	-
O=[N+]([O-])c1cccc(CN2CCCCCC2)c1	-
O=[N+]([O-])c1ccccc1CN1CCN(CC2CC=CCC2)CC1 (centres undefined)	-
Cc1cccc(C(=O)Nc2ccc(OCC(=O)O)cc2)c1	-
COc1cc(NC(=O)CSCc2ccccc2)c(C(=O)O)cc1OC	-
O=c1c2ccccc2ncn1CCOc1ccc(OCc2ccccc2)cc1	-
CC1=CC(C)(C)Nc2cc(C(C)(C)C)c(O)cc21	-
SMILES	Chlamy TAG
CN(CC(O)COCc1ccccc1)C1CCCCC1 (centres undefined)	-
Cc1ccc(NC(=O)c2ccccc2[N+](=O)[O-])cc1F	-
O=C(CSc1nnnn1-c1ccccc1)NC12CC3CC(CC(C3)C1)C2	-
Clc1cc(Br)ccc1OCCCN1CCCC1	-
O=[N+]([O-])c1ccc(CN2CCN(C3CCCCCC3)CC2)cc1	+
O=C(NCCc1ccccc1)C1CCN(Cc2ccccc2Cl)CC1	-
O=[N+]([O-])c1ccc(CN2CCCCCC2)cc1	-
C=CCNC(=O)CN(c1ccccc1CC)S(C)(=O)=O	-
CC(C)(C)C(=O)NCCC12CC3CC(CC(C3)C1)C2	-
CC1(C)CC(NC(=O)CC(c2ccccc2)c2ccccc2)CC(C)(C)N1	-
O=[N+]([O-])c1ccc(CNC2CCCC2)cc1	+
Cc1ccc(C(=O)Nc2ccc(NC(=O)c3ccccc3Cl)cc2)cc1[N+](=O)[O-]	-
O=C(c1csc2ccccc12)N1CCN(c2ncccn2)CC1	-
COc1cc(C)c(CNc2cc(C)ccc2OC)cc1C	-
Cc1ccc(Cn2cnc3c(cnn3-c3ccccc3)c2=O)c(C)c1	+
Cc1ccc(OCCCCN2CCCC2)c(C)c1	+
O=[N+]([O-])c1ccc(COc2ccccc2F)cc1	-
Cc1ccc(OCCCN2CCOCC2)c(C)c1	+
Cc1ccc(S(=O)(=O)NCCSCc2ccccc2)cc1[N+](=O)[O-]	-
COc1cccc(CN2CCN(C(=O)c3cc(OC)c(OC)c(OC)c3)CC2)c1OC	+
O=S(=O)(c1ccccc1)c1ccc(O)c(O)c1	-
O=C(CSc1nnc(-c2ccc(Cl)cc2Cl)o1)Nc1ccc(F)cc1	-
